Reference: article PMC5540273 (PLoS ONE, 2017)

Tests used:
Conditions in all cases: concentration: 1 μM, replicates: in singlicate; n = 1
EPHA7 = system: EPHA7
EPHA8 = system: EPHA8
EPHB1 = system: EPHB1
EPHB2 = system: EPHB2
EPHB3 = system: EPHB3
EPHB4 = system: EPHB4
EPHB6 = system: EPHB6
ERBB2 = system: ERBB2
ERBB3 = system: ERBB3
ERBB4 = system: ERBB4
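Also: KINOMEscan kinase panel screen.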

| SMILES | %Inh (EPHA7) [%] | %Inh (EPHA8) [%] | %Inh (EPHB1) [%] | %Inh (EPHB2) [%] | %Inh (EPHB3) [%] | %Inh (EPHB4) [%] | %Inh (EPHB6) [%] | %Inh (ERBB2) [%] | %Inh (ERBB3) [%] | %Inh (ERBB4) [%] |
| --- | --- | --- | --- | --- | --- | --- | --- | --- | --- | --- |
| Cl.Cl.NCC(NCc1ccc(-c2ccnc3[nH]ccc23)s1)c1ccccc1 (centres unmarked) [GSK1321565] | 0 | 0 | 13 | 0 | 5 | 7 | 27 | 0 | 19 | 11 |
| O=C(Nc1ccccc1F)NC1CCN(c2ccnc(Nc3ccc(F)cc3)n2)CC1 [GSK1379800] | 0 | 0 | 17 | 0 | 11 | 8 | 18 | 33 | 3 | 32 |
| c1ccc(Oc2ccc(Nc3ccnc4cc(-c5ccc(CNCCN6CCOCC6)o5)ccc34)cc2)nc1 [GW567145] | 0 | 7 | 0 | 5 | 0 | 0 | 98 | 44 | 98.4 | 7 |
| Cl.Cl.NCC(NC(=O)c1cc(-c2ccccc2)c(-c2ccnc3[nH]ccc23)s1)c1ccccc1 (centres unmarked) [GSK1321561] | 11 | 50 | 16 | 0 | 7 | 19 | 2 | 58 | 0 | 49 |
| O=C(Nc1cccc(-c2nn3ccccc3c2-c2ccnc(Nc3cccc(C(F)(F)F)c3)n2)c1)c1c(F)cccc1F [GSK292658] | 0 | 0 | 2 | 0 | 5 | 0 | 25 | 80 | 0 | 90 |
| Cc1ccc(C)c(NC(=O)NC2CCN(c3ccnc(Nc4ccc(F)cc4)n3)C2)c1 (centres unmarked) [GSK1379720] | 0 | 0 | 0 | 16 | 8 | 6 | 24 | 43 | 11 | 47 |
| CNC(=O)c1ccccc1Nc1nc(Nc2ccc(N3CCOCC3)cc2)ncc1Cl.Cl [GSK1576028] | 88 | 40 | 71 | 23 | 2 | 46 | 95.2 | 79 | 0 | 93.4 |
| CN(C)Cc1ccc(-c2ccc3c(Nc4ccc(Oc5ccccn5)cc4)ccnc3c2)o1 [GW567148] | 0 | 13 | 0 | 0 | 30 | 0 | 97.4 | 45 | 98.9 | 0 |
| COc1ccc(Nc2nccc(N3CCC(NC(=O)Nc4cccc(OC)c4)C3)n2)cc1 (centres unmarked) [GSK1379742] | 6 | 11 | 9 | 0 | 12 | 0 | 9 | 34 | 4 | 0 |
| COC(=O)Nc1nc2cc(Oc3ccc(NC(=O)Nc4cc(C(F)(F)F)ccc4F)cn3)ccc2[nH]1.Cl.Cl [GW681170] | 82 | 98.2 | 63 | 78 | 12 | 55 | 86 | 22 | 2 | 2 |
| Cc1cccc(Nc2nc(N[C@H]3CCNC3)ncc2C(N)=O)c1.Cl [GSK2197149] | 10 | 15 | 27 | 0 | 12 | 0 | 0 | 13 | 0 | 23 |
| Cn1cc(-c2[nH]c3cc(NC(=O)[C@H](N)C4CCCCC4)cc4c3c2C=NNC4=O)cn1 | 4 | 10 | 15 | 0 | 1 | 0 | 92.4 | 64 | 77 | 36 |
| COc1cccc(C2=C(Nc3ccc(Cl)c(C(=O)O)c3)C(=O)NC2=O)c1 [SB-390769] | 0 | 15 | 0 | 23 | 10 | 10 | 100 | 28 | 5 | 0 |
| Cc1occc1-c1ncc(OC[C@@H](N)Cc2c[nH]c3ccccc23)cc1-c1ccc2[nH]nc(C)c2c1.O=C(O)C(F)(F)F [GSK682037] | 6 | 39 | 10 | 0 | 17 | 14 | 0 | 81 | 0 | 47 |
| O=C(Nc1n[nH]c2cc(-c3ccoc3)ccc12)C1CC1 [SB-738481] | 0 | 31 | 0 | 0 | 0 | 5 | 10 | 0 | 0 | 0 |
| CSc1cccc2c(-c3ccncn3)c(-c3ccc(F)cc3)nn12 [GW514786] | 9 | 26 | 15 | 0 | 4 | 2 | 20 | 34 | 13 | 0 |

| SMILES | %Inh (EPHA7) [%] | %Inh (EPHA8) [%] | %Inh (EPHB1) [%] | %Inh (EPHB2) [%] | %Inh (EPHB3) [%] | %Inh (EPHB4) [%] | %Inh (EPHB6) [%] | %Inh (ERBB2) [%] | %Inh (ERBB3) [%] | %Inh (ERBB4) [%] |
| --- | --- | --- | --- | --- | --- | --- | --- | --- | --- | --- |
| O=C(NC1CCN(c2ccnc(Nc3ccc(F)cc3)n2)C1)c1cc2ccccc2s1 (centres unmarked) [GSK1379716] | 7 | 14 | 9 | 18 | 17 | 15 | 0 | 42 | 22 | 28 |
| Nc1ncc(-c2cccnc2)c2scc(-c3ccc4c(c3)CCN4C(=O)Cc3ccccc3)c12 [GSK683281] | 19 | 26 | 21 | 9 | 12 | 2 | 98.1 | 1 | 0 | 2 |
| CCn1c(-c2nonc2N)nc2c(C#CC(C)(C)O)nc(OC[C@H](N)c3ccccc3)cc21 [GSK943949] | 0 | 0 | 8 | 0 | 0 | 0 | 28 | 12 | 0 | 0 |
| COc1cccc(-c2ccc3c(NC(=O)C4CC4)n[nH]c3n2)c1 [SB-710903] | 16 | 30 | 0 | 24 | 24 | 16 | 48 | 51 | 0 | 36 |
| Cl.NC(=O)c1cccc(Nc2nccc(Nc3ccc(Oc4c(Cl)cccc4Cl)c(Cl)c3)n2)c1 [GW659009] | 0 | 6 | 93.5 | 0 | 0 | 0 | 32 | 92.5 | 93.3 | 93.9 |
| O=C(O)C(F)(F)F.O=C(O)C(F)(F)F.O=c1[nH]ccc2nc(N[C@@H]3CCCNC3)nc(Nc3ccc(S(=O)(=O)N4CCOCC4)cc3)c12 [GSK2177277] | 58 | 39 | 31 | 0 | 15 | 21 | 30 | 2 | 45 | 12 |
| Nc1ncnc2c1nc(-c1ccccc1)n2-c1ccccc1 [SKF-97293] | 0 | 7 | 15 | 0 | 29 | 10 | 16 | 14 | 43 | 0 |
| CC(C)c1nc(-c2cccc(NS(=O)(=O)c3c(F)cccc3F)c2F)c(-c2ccnc(Nc3ccc(N4CCOCC4)nc3)n2)s1 [GSK2008607] | 0 | 99.4 | 40 | 0 | 0 | 0 | 99 | 92.1 | 97.7 | 97.7 |
| O=C(Nc1cccc(-c2nn3ncccc3c2-c2ccnc(Nc3ccccc3)n2)c1)c1c(F)cccc1F [GSK198271] | 5 | 19 | 18 | 11 | 1 | 6 | 63 | 95.2 | 80 | 100 |
| COC(=O)Nc1nc2ccc(Oc3ccc(NC(=O)Nc4cc(C(F)(F)F)ccc4F)cc3)cc2n1C.Cl [GW692089] | 72 | 91.5 | 35 | 43 | 17 | 48 | 67 | 28 | 29 | 4 |
| Cc1cccc(NC(=O)Nc2ccc(Oc3ncnc4ccn(C)c34)cc2)c1 | 18 | 0 | 6 | 0 | 21 | 0 | 91 | 49 | 0 | 12 |
| O=C(Nc1n[nH]c2nc(-c3ccc(O)cc3)ccc12)C1CC1 [SB-710363] | 0 | 0 | 0 | 16 | 0 | 0 | 38 | 0 | 94.6 | 6 |
| COc1cc(Nc2nccc(N3CCC(NC(=O)Nc4cccc(C(C)=O)c4)C3)n2)cc(OC)c1OC (centres unmarked) [GSK1379753] | 11 | 16 | 18 | 0 | 13 | 6 | 88 | 2 | 0 | 19 |
| C[C@@H]1CC[C@@H](C(=O)Nc2ccccc2)CN1c1cc(-c2ccc3c(N)n[nH]c3c2)nc(N)n1 [GSK2286062] | 0 | 4 | 5 | 0 | 0 | 10 | 14 | 44 | 0 | 0 |
| O=C(Nc1cccc(Oc2ccc3nc(NC(=O)C4CC4)cn3n2)c1)c1ccccc1C(F)(F)F | 0 | 29 | 6 | 19 | 7 | 10 | 31 | 25 | 52 | 20 |
| Cl.c1ccc(-c2ccc3c(Nc4ccc5[nH]ccc5c4)ccnc3c2)nc1 [GW440138] | 3 | 25 | 11 | 0 | 1 | 5 | 79 | 63 | 50 | 44 |
